In PubChem BioAssay (EPA / NIEHS):
Values joined by “and” are separate entries in the source; they are usually repeats but may differ in a detail not shown here. Equal values may be shown once. Some structures have more than one record in an assay (separate samples or runs), and their calls can disagree. Active and inactive are the calls of the source. The calls were made as follows: active = hit-call score of the fitted dose curve at least 0.9, where 1 is the maximum; inactive = score below 0.9.

How the values were obtained:
[1] = read-out: Matrix Metallopeptidase 1 (MMP1), MMP1 (gene 4312); assay: BSK_MyoF_MMP1: BioMAP Diversity Plus: MyoF Assay for Matrix Metallopeptidase 1 (MMP1) Biomarker Activity (AID 2284268); conditions: primary human lung fibroblasts
Summary of the method: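 Human lung fibroblasts (MyoF system) exposed to chemical for 24 h in 96-well format; MMP1 biomarker quantified by ELISA, with activity fitted in the positive direction relative to DMSO baseline.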

[2] = read-out: TIMP metallopeptidase inhibitor 1 (TIMP1), TIMP1 (gene 7076); assay: BSK_MyoF_TIMP1: BioMAP Diversity Plus: MyoF Assay for TIMP metallopeptidase inhibitor 1 (TIMP1) Biomarker Activity (AID 2284269); conditions: primary human lung fibroblasts
Summary of the method: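 TIMP-1 levels were determined by ELISA in human lung fibroblasts treated for 24 h. DMSO served as negative control and baseline for upward curve fitting.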

[3] = read-out: Matrix Metallopeptidase 3 (MMP3), MMP3 (gene 4314); assay: BSK_BF4T_MMP3: BioMAP Diversity Plus: BF4T Assay for Matrix Metallopeptidase 3 (MMP3) Biomarker Activity (AID 2284271); conditions: primary human bronchial epithelial cells with fibroblasts
Summary of the method: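 MMP-3 level read by ELISA after 24 h chemical exposure of bronchial epithelial cell/dermal fibroblast co-cultures, fitted upward relative to DMSO. Parallel cultures stained with 0.1% SRB after TCA fixation gauge overt cytotoxicity.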

[4] = read-out: Tissue plasminogen activator (tPA), PLAT (gene 5327); assay: BSK_BF4T_tPA: BioMAP Diversity Plus: BF4T Assay for Tissue plasminogen activator (tPA) Biomarker Activity (AID 2284272); conditions: primary human bronchial epithelial cells with fibroblasts
Summary of the method: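 tPA level quantified by ELISA at 24 h post-treatment in bronchial epithelial/dermal fibroblast co-cultures, gain of signal scored against DMSO baseline. Parallel cultures stained with 0.1% SRB (560 nm) to flag overt cytotoxicity.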

[5] = BSK_BF4T_SRB: Viability Assessment in the BioMAP Diversity Plus: BF4T Assay (AID 2284274); conditions: primary human bronchial epithelial cells with fibroblasts
Summary of the method: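 Cytotoxicity measured as total protein: cells fixed with 10% TCA, stained with 0.1% SRB, read at 560 nm. Bronchial epithelial/dermal fibroblast co-culture, 24 h after dosing, with positive-direction fitting relative to DMSO.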

[6] = read-out: urokinase Plasminogen Activator (uPA), PLAU (gene 5328); assay: BSK_BF4T_uPA: BioMAP Diversity Plus: BF4T Assay for urokinase Plasminogen Activator (uPA) Biomarker Activity (AID 2284275); conditions: primary human bronchial epithelial cells with fibroblasts
Summary of the method: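 uPA levels measured by ELISA at 24 hours in BF4T cultures (bronchial epithelial cells plus dermal fibroblasts) and compared with DMSO; cytotoxicity tracked in parallel cultures by sulforhodamine B staining.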

[7] = read-out: Matrix Metallopeptidase 9 (MMP9), MMP9 (gene 4318); assay: BSK_BF4T_MMP9: BioMAP Diversity Plus: BF4T Assay for Matrix Metallopeptidase 9 (MMP9) Biomarker Activity (AID 2284276); conditions: primary human bronchial epithelial cells with fibroblasts
Summary of the method: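 MMP-9 levels were measured by ELISA after 24 h exposure of bronchial epithelial cell/dermal fibroblast co-cultures, with DMSO as baseline. Parallel cultures were stained with 0.1% SRB after TCA fixation, read at 560 nm, to flag overt cytotoxicity.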

[8] = read-out: Interleukin-8 (IL8), CXCL8 (gene 3576); assay: BSK_IMphg_IL8: BioMAP Diversity Plus: IMphg Assay for Interleukin-8 (IL8) Biomarker Activity (AID 2284277); conditions: primary human endothelial cells with macrophages
Summary of the method: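 IL-8 levels were measured by ELISA 24 h after dosing in primary human venular endothelial cell–macrophage cultures, referenced to DMSO; parallel SRB staining monitored overt cytotoxicity.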

[9] = read-out: Intercellular Adhesion Molecule 1 (ICAM1), ICAM1 (gene 3383); assay: BSK_BE3C_ICAM1: BioMAP Diversity Plus: BE3C Assay for Intercellular Adhesion Molecule 1 (ICAM1) Biomarker Activity (AID 2284278); conditions: primary human bronchial epithelial cells;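 also: cell-surface ICAM-1 protein level quantified by ELISA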
Summary of the method: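 ICAM-1 quantified by ELISA and fitted against DMSO baseline, 24 h post-dosing in BE3C cultures of primary human lung bronchial epithelial cells. Cytotoxicity checked in parallel cultures by total protein SRB staining.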

[10] = read-out: Interferon-inducible T-cell alpha chemoattractant (ITAC), CXCL11 (gene 6373); assay: BSK_BE3C_ITAC: BioMAP Diversity Plus: BE3C Assay for Interferon-inducible T-cell alpha chemoattractant (ITAC) Biomarker Activity (AID 2284279); conditions: primary human bronchial epithelial cells
Summary of the method: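 The assay measures I-TAC levels by ELISA in human primary bronchial epithelial cell cultures 24 hours after chemical treatment. Values reflect signal increase over the DMSO baseline.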

[11] = read-out: Interleukin-8 (IL8), CXCL8 (gene 3576); assay: BSK_BE3C_IL8: BioMAP Diversity Plus: BE3C Assay for Interleukin-8 (IL8) Biomarker Activity (AID 2284280); conditions: primary human bronchial epithelial cells
Summary of the method: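 Dose human bronchial epithelial cells with chemical; incubate 24 h; quantify IL-8 by ELISA; fit response upward versus DMSO controls.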

[12] = read-out: KRT18 (gene 3875); assay: BSK_BE3C_Keratin818: BioMAP Diversity Plus: BE3C Assay for Keratin 818 Biomarker Activity (AID 2284282); conditions: primary human bronchial epithelial cells
Summary of the method: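 ELISA readout of Keratin 8/18 in human primary bronchial epithelial cultures after 24 h chemical exposure, DMSO baseline. Parallel SRB staining (0.1%, TCA-fixed, 560 nm) served as cytotoxicity check.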

[13] = read-out: Matrix Metallopeptidase 9 (MMP9), MMP9 (gene 4318); assay: BSK_BE3C_MMP9: BioMAP Diversity Plus: BE3C Assay for Matrix Metallopeptidase 9 (MMP9) Biomarker Activity (AID 2284283); conditions: primary human bronchial epithelial cells
Summary of the method: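 MMP9 is measured by ELISA after a 24 h compound exposure of primary human bronchial epithelial cultures. Parallel SRB staining gives overt cytotoxicity. Values fitted in the positive direction against DMSO.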

[14] = read-out: Plasminogen activator inhibitor-1 (PAI1), SERPINE1 (gene 5054); assay: BSK_CASM3C_PAI1: BioMAP Diversity Plus: CASM3C Assay for Plasminogen activator inhibitor-1 (PAI1) Biomarker Activity (AID 2284284); conditions: primary human coronary artery smooth muscle cells;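 also: PAI-1 protein level measured by ELISA 24 h after dosing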
[15] = read-out: Monocyte Chemoattractant Protein-1 (MCP1), CCL2 (gene 6347); assay: BSK_hDFCGF_MCP1: BioMAP Diversity Plus: hDFCGF Assay for Monocyte Chemoattractant Protein-1 (MCP1) Biomarker Activity (AID 2284285); conditions: primary human foreskin fibroblasts
Summary of the method: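 MCP-1 ELISA readout was taken 24 hours after dosing primary human dermal fibroblasts in the hDFCGF system, with DMSO as baseline. Parallel sulforhodamine B staining of total protein tracked overt cytotoxicity.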

[16] = read-out: Vascular cell adhesion molecule 1 (VCAM1), VCAM1 (gene 7412); assay: BSK_IMphg_VCAM1: BioMAP Diversity Plus: IMphg Assay for Vascular cell adhesion molecule 1 (VCAM1) Biomarker Activity (AID 2284286); conditions: primary human endothelial cells with macrophages
Summary of the method: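 ELISA read-out of VCAM-1 on venular endothelial cell/macrophage co-cultures at 24 h post-treatment, with DMSO as baseline and positive-direction fitting. Parallel sulforhodamine B total-protein staining (560 nm) served as the overt cytotoxicity measure.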

[17] = read-out: Intercellular Adhesion Molecule 1 (ICAM1), ICAM1 (gene 3383); assay: BSK_hDFCGF_ICAM1: BioMAP Diversity Plus: hDFCGF Assay for Intercellular Adhesion Molecule 1 (ICAM1) Biomarker Activity (AID 2284287); conditions: primary human foreskin fibroblasts
Summary of the method: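 ICAM-1 ELISA readout 24 h after dosing, DMSO as baseline, in human dermal foreskin fibroblast cultures. Cytotoxicity checked in parallel wells by SRB staining (0.1% SRB, 10% TCA fixation, 560 nm).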

[18] = read-out: CD40, CD40 (gene 958); assay: BSK_IMphg_CD40: BioMAP Diversity Plus: IMphg Assay for CD40 Biomarker Activity (AID 2284288); conditions: primary human endothelial cells with macrophages
Summary of the method: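 ELISA read-out of cell-surface CD40 at 24 h in human venular endothelial cell/macrophage co-cultures. Activity fitted in the positive direction against DMSO; parallel SRB staining (560 nm) gauges overt cytotoxicity.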

[19] = read-out: TIMP metallopeptidase inhibitor 2 (TIMP2), TIMP2 (gene 7077); assay: BSK_hDFCGF_TIMP2: BioMAP Diversity Plus: hDFCGF Assay for TIMP metallopeptidase inhibitor 2 (TIMP2) Biomarker Activity (AID 2284289); conditions: primary human foreskin fibroblasts
Summary of the method: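 Primary human foreskin fibroblasts in the hDFCGF system, dosed for 24 h; TIMP-2 level measured by ELISA, fitted in the positive direction against DMSO; cytotoxicity checked in parallel by sulforhodamine B total protein staining.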

[20] = read-out: Macrophage colony-stimulating factor (MCSF), CSF1 (gene 1435); assay: BSK_IMphg_MCSF: BioMAP Diversity Plus: IMphg Assay for Macrophage colony-stimulating factor (MCSF) Biomarker Activity (AID 2284293); conditions: primary human endothelial cells with macrophages
Summary of the method: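 M-CSF was measured by ELISA in human venular endothelial cell/macrophage co-cultures dosed for 24 hours. Sulforhodamine B staining of parallel cultures assessed cytotoxicity; data fitted against DMSO baseline.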

Measured: AC50

O=P(OCC(Br)CBr)(OCC(Br)CBr)OCC(Br)CBr (stereo unspecified)
inactive: [2]
active: [1] 25.9 µM

COC(=O)C(F)(F)C(F)(F)OC(F)(C(F)(F)F)C(F)(F)OC(F)=C(F)F (stereo unspecified)
active: [8] 1.61 µM and 1.92 µM | [10] 3.93 µM and 4.84 µM
inactive: all other assays above

FC(F)(F)C(F)(C(F)(F)F)C(F)(F)C(F)(F)CC1CO1 (stereo unspecified)
active: [19] 0.319 µM
inactive: [1] | [2] | [3] | [4] | [5] | [6] | [7] | [8] | [9] | [10] | [11] | [12] | [13] | [14] | [15] | [16] | [17] | [18] | [19] | [20]

c1ccc2c(c1)sc1ccccc12
inactive: [1] | [2]

CCCCC(CC)COP(=O)(Oc1ccccc1)Oc1ccccc1 (stereo unspecified)
active: [1] 5.32 µM | [2] 6.48 µM

O=C(O)C(F)(F)OC(F)(F)C(F)(F)OC(F)(F)C(=O)O
inactive: all assays above

COP(N)(=S)OC
inactive: [1] | [2]

CC(C)Nc1ccc(Nc2ccccc2)cc1
inactive: [1]
active: [2] 20 µM

CCCCOCCOP(=O)(OCCOCCCC)OCCOCCCC
inactive: [1] | [2]

O=C(O)C(F)(OC(F)(F)C(F)(F)C(F)(F)F)C(F)(F)F (stereo unspecified)
inactive: [1] | [2] | [3] | [4] | [5] | [6] | [7] | [8] | [9] | [10] | [11] | [12] | [13] | [14] | [15] | [16] | [17] | [18] | [19] | [20]
active: [8] 5.95 µM | [13] 1.45 µM | [20] 0.22 µM
